# Assay results from PubChem BioAssay (EPA / NIEHS).
# Results filed as inconclusive are left out. Calls of active or inactive are those of the source. The calls were made as follows: active = hit-call score of the fitted dose curve at least 0.9, where 1 is the maximum; inconclusive = response in the unintended direction; inactive = score below 0.9.
# Key:
# [1] = target: human Adenosine Transporter (Adot), SLC29A1 (gene 2030) (UniProt Q99808); test: NVS_TR_hAdoT: NovaScreen (NVS) Transporter Assay for human Adenosine Transporter (Adot) (AID 2283368)
# Method in brief: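 U937-derived membranes, cell-free radioligand binding, filter scintillation 1 h after dosing. 25 uM duplicate screen; hits (e.g. 30% inhibition) run in concentration-response up to 50 uM; loss of signal versus DMSO.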
# [2] = target: Estrogen receptor beta (Homo sapiens) (UniProt Q92731); test: OT_ER_ERbERb_1440: Odyssey Thera (OT) 24-hour HEK293T Protein-Complementation Assay for Estrogen Receptor-beta/-beta Homodimer (AID 2283380);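 also: fluorescence gain from ER beta LBD homodimer complementation read by laser scanning cytometry; scored as signal increase over DMSO baseline for both agonists and antagonists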
# Method in brief: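 HEK293T cells stably expressing human ER-beta LBD (aa 310-547) PCA homodimer pair, dosed 24 h; formaldehyde-fixed, Draq5-stained. Readout: increase in nuclear (agonist) or nuclear plus cytoplasmic (antagonist) fluorescence intensity versus DMSO, gain-of-signal fitting.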
# [3] = target: human Thyroid Receptor Alpha (TRa), THRA (gene 7067) (UniProt P10827); test: NVS_NR_hTRa_Antagonist: NovaScreen (NVS) Nuclear Receptor Binding Assay for human Thyroid Receptor Alpha Antagonism (TRa) (AID 2283362);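 also: activity is loss of signal relative to DMSO baseline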
# Method in brief: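 Cell-free AlphaLISA chemiluminescent binding read 1 h after dosing, antagonist mode; signal loss versus DMSO baseline. Primary screen in duplicate at 25 uM, then concentration series for actives.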
# [4] = target: Glucocorticoid receptor (Homo sapiens) (UniProt P04150); test: NVS_NR_hGR: NovaScreen (NVS) Nuclear Receptor Binding Assay for human Glucocorticoid Receptor (GR) (AID 2283363);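 as to AC50: activity is loss of specific radioligand binding signal relative to DMSO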
# Method in brief: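 Cell-free radioligand binding with extracted receptor protein, read by filter-based scintillation counting 16 hours after dosing. Loss of specific signal versus DMSO baseline was scored. Primary screen ran in duplicate at 25 uM; actives were followed up in concentration series.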
# [5] = target: Nuclear receptor subfamily 1 group I member 2 (Homo sapiens) (UniProt O75469); test: NVS_NR_hPXR: NovaScreen (NVS) Nuclear Receptor Binding Assay for human Pregnane X Receptor (PXR) (AID 2283365);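 also: a drop in FRET signal versus DMSO baseline means the compound binds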
# Method in brief: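 Cell-free TR-FRET binding assay with extracted human PXR protein, read 2 h after dosing. Primary screen run in duplicate at 25 uM, actives followed in concentration series; loss of signal fitted against DMSO baseline.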
# [6] = target: Peroxisome proliferator-activated receptor gamma (Homo sapiens) (UniProt P37231); test: NVS_NR_hPPARg: NovaScreen (NVS) Nuclear Receptor Binding Assay for human Peroxisome Proliferator-activated Receptor gamma (PPARg) (AID 2283370)
# Method in brief: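 Cell-free fluorescence polarization binding to human PPARg protein, read 2 h after dosing. Primary screen in duplicate at 25 uM, actives followed in concentration series; loss of signal relative to DMSO scored.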
# [7] = target: human Dopamine Transporter (DAT), SLC6A3 (gene 6531) (UniProt Q01959); test: NVS_TR_hDAT: NovaScreen (NVS) Transporter Assay for human Dopamine Transporter (DAT) (AID 2283374);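 also: activity means loss of bound radioligand signal relative to DMSO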
# Method in brief: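 Cell-free radioligand binding to extracted human DAT protein, read 1 h after dosing by filter-based scintillation counting. Loss of specific binding scored against DMSO baseline; primary screen in duplicate at 25 uM, actives then run in concentration series.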
# [8] = target: Agonist Androgen Response Element (ARE), AR (gene 367) (UniProt P10275); test: OT_AR_ARELUC_AG_1440: Odyssey Thera (OT) 24-hour CHO-K1 Luciferase Assay for Agonist Androgen Response Element (ARE) (AID 2283379)
# Method in brief: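 Seed CHO-K1 cells; dose compounds for 24 h; add D-luciferin plus ATP in PBS; read luminescence. Signal increase relative to vehicle defines agonist activity, with at least 3 replicate wells per sample.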
# [9] = target: Norway rat Vesicular Monoamine Transporter (VMAT2), neurotransmitter transporter, Slc18a2 (gene 25549) (UniProt Q01827); test: NVS_TR_rVMAT2: NovaScreen (NVS) Transporter Assay for Norway rat Vesicular Monoamine Transporter (VMAT2), neurotransmitter transporter (AID 2283376);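 also: actives lower the bound radioligand signal below the DMSO level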
# Method in brief: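 Rat forebrain tissue preparation used in a cell-free radioligand binding format; displacement read by filter-based scintillation counting 1 hour after dosing. Primary screen in duplicate at 25 uM, actives then run in concentration series; loss of signal versus DMSO baseline.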
# [10] = target: PGR (gene 5241) (UniProt P06401); test: NVS_NR_hPR: NovaScreen (NVS) Nuclear Receptor Binding Assay for human Progestron Receptor (PR) (AID 2283360);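 also: active means loss of bound radioligand signal versus DMSO baseline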
# Method in brief: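 Competitive displacement of a labelled radioligand from T47D-derived receptor protein is measured in a cell-free format. Initial testing uses 25 uM in duplicate, with positive and negative controls on every plate.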
# [11] = target: human Serotonin Transporter (SERT), SLC6A4 (gene 6532) (UniProt P31645); test: NVS_TR_hSERT: NovaScreen (NVS) Transporter Assay for human Serotonin Transporter (SERT) (AID 2283372)
# Method in brief: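 Radioligand binding to native SERT in human platelet membranes, read by filter-based scintillation counting 1 h after dosing. Primary screen in duplicate at 25 uM; actives followed up in concentration series; loss of signal versus DMSO baseline.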
# [12] = target: rat Serotonin Transporter (SERT), Slc6a4 (gene 25553) (UniProt P31652); test: NVS_TR_rSERT: NovaScreen (NVS) Transporter Assay for rat Serotonin Transporter (SERT) (AID 2283375)
# Method in brief: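 Rat forebrain membranes; radioligand displacement at SERT read by filter-based scintillation counting, 1 h after dosing. Screened in duplicate at 25 uM, actives then run in concentration series; loss of signal versus DMSO baseline.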
# [13] = target: mouse Estrogen Receptor alpha (Era), Esr1 (gene 13982) (UniProt P19785); test: NVS_NR_mERa: NovaScreen (NVS) Nuclear Receptor Binding Assay for mouse Estrogen Receptor alpha (Era) (AID 2283378);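 also: hit means loss of bound radioligand signal relative to DMSO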
# Method in brief: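 Cell-free radioligand competitive displacement binding, read by filter-based scintillation counting 18 h after dosing. Primary screen run in duplicate at 25 uM, actives retested in concentration series; loss of signal versus DMSO.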
# [14] = target: guinea pig Sigma Receptor, Non-selective Binding, SIGMAR1 (gene 100135589) (UniProt Q60492); test: NVS_OR_gSIGMA_NonSelective: NovaScreen (NVS) Nuclear Receptor Binding Assay for guinea pig Sigma Receptor, Non-selective Binding (AID 2283367)
# Method in brief: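 Guinea pig brain membranes, cell-free radioligand binding; read 1 h after dosing by filter-based scintillation counting. Loss of signal vs DMSO baseline taken as displacement. Primary screen single concentration 25 uM in duplicate; actives retested in concentration series.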
# [15] = target: rat Androgen Receptor (AR), Ar (gene 24208) (UniProt P15207); test: NVS_NR_rAR: NovaScreen (NVS) Nuclear Receptor Binding Assay for rat Androgen Receptor (AR) (AID 2283366)
# Method in brief: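 Cell-free radioligand binding on extracts of prostate from testosterone-pretreated rats, read by filter-based scintillation counting 18 h after dosing. Loss of bound signal fitted positively versus DMSO; primary screen in duplicate at 25 uM, actives followed up in concentration series.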
# [16] = test system: guinea pig Dopamine Transporter (DAT), gene 100714898; test: NVS_TR_gDAT: NovaScreen (NVS) Transporter Assay for guinea pig Dopamine Transporter (DAT) (AID 2283369);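 also: active compounds lower bound radioligand signal relative to DMSO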
# Method in brief: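 Guinea pig striatal membranes, cell-free radioligand binding with filter-based scintillation counting, read 2 h after dosing. Loss of signal versus DMSO baseline; single-concentration primary (25 uM) then concentration-response up to 50 uM.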
# [17] = target: human Norepinephrine Transporter (NET), SLC6A2 (gene 6530) (UniProt P23975); test: NVS_TR_hNET: NovaScreen (NVS) Transporter Assay for human Norepinephrine Transporter (NET) (AID 2283377);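 also: cell-free membrane protein extracted from CHO cells expressing human NET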
# Method in brief: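 Radioligand binding to human NET in cell-free CHO-derived protein preparations, read by filter-based scintillation counting 1 hour after dosing. Loss of signal versus DMSO baseline indicated displacement; primary screening in duplicate at 25 uM, actives then titrated.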
# Chain of human Thyroid Receptor Alpha (TRa), THRA (gene 7067) (P10827 whole entry, looked up): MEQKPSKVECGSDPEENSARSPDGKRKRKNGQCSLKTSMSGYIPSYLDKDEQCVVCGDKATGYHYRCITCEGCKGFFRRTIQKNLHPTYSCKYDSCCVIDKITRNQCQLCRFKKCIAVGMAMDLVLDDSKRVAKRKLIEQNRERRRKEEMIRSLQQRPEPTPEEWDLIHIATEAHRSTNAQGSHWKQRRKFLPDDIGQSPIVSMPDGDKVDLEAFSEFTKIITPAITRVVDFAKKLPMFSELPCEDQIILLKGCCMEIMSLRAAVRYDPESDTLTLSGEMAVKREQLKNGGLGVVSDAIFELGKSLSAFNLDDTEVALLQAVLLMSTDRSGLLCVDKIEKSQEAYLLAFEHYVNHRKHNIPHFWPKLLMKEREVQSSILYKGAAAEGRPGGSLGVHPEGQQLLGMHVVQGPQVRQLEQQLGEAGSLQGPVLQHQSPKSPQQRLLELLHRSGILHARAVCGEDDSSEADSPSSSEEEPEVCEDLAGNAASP
# Chain of Agonist Androgen Response Element (ARE), AR (gene 367) (P10275 whole entry, looked up): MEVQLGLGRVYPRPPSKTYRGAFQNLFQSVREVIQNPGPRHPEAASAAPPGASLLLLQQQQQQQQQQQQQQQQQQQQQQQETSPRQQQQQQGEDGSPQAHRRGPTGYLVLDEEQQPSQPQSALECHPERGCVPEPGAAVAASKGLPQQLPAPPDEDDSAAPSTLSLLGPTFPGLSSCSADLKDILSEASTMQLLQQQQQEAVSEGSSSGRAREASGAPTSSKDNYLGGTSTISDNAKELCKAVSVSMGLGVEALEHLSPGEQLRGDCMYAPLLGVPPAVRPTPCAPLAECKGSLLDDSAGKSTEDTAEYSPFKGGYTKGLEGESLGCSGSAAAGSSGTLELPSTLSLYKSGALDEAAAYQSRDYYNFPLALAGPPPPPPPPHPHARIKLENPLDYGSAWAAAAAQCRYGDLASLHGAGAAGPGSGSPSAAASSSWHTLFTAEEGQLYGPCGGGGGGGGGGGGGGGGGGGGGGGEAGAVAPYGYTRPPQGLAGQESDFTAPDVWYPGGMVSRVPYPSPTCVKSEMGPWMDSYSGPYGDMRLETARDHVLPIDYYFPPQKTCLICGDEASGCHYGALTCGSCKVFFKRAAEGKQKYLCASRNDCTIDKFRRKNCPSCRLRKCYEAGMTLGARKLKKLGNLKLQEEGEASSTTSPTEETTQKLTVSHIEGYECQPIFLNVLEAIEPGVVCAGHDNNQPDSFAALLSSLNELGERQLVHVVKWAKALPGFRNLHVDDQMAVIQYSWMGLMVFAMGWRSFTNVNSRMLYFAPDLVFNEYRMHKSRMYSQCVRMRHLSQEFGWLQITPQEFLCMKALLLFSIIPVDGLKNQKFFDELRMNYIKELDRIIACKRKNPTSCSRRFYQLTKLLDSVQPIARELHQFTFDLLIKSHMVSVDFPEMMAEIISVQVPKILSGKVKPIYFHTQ
# Chain of Estrogen receptor beta (Homo sapiens) (Q92731 whole entry, looked up, the tested form may be a part): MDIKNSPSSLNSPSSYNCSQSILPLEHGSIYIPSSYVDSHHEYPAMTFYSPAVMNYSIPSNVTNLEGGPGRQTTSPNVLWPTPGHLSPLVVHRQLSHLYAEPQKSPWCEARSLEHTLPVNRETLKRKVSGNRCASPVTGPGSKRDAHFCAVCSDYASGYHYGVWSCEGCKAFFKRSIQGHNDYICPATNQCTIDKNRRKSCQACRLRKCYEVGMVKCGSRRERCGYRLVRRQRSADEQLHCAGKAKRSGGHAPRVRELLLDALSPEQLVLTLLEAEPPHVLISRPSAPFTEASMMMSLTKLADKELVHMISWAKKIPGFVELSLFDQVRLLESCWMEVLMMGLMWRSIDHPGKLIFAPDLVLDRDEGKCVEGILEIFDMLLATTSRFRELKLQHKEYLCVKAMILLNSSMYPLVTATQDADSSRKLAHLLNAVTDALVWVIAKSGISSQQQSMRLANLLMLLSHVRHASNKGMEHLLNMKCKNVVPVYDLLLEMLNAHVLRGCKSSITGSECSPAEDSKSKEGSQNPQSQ
# Chain of Glucocorticoid receptor (Homo sapiens) (P04150 whole entry, looked up): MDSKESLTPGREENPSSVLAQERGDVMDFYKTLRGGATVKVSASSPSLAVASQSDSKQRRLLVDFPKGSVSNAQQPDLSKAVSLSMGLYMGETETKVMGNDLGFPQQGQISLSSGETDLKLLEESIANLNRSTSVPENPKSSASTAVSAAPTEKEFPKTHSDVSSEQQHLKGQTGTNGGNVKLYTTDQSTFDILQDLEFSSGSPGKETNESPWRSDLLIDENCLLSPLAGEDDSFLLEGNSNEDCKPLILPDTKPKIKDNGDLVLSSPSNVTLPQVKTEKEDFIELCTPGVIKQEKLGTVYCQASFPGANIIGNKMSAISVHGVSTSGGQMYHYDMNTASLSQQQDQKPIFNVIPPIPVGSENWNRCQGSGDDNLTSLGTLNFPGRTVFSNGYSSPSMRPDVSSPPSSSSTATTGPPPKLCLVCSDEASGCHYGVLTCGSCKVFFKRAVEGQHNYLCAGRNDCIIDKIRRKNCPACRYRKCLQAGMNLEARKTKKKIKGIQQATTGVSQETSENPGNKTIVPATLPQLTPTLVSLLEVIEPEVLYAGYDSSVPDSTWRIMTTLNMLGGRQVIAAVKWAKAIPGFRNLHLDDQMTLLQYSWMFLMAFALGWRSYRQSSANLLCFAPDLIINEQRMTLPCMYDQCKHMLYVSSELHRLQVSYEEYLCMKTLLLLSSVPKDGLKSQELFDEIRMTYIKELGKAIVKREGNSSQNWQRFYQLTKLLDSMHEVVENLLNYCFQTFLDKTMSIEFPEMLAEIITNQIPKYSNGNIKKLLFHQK
# Chain of human Dopamine Transporter (DAT), SLC6A3 (gene 6531) (Q01959 whole entry, looked up): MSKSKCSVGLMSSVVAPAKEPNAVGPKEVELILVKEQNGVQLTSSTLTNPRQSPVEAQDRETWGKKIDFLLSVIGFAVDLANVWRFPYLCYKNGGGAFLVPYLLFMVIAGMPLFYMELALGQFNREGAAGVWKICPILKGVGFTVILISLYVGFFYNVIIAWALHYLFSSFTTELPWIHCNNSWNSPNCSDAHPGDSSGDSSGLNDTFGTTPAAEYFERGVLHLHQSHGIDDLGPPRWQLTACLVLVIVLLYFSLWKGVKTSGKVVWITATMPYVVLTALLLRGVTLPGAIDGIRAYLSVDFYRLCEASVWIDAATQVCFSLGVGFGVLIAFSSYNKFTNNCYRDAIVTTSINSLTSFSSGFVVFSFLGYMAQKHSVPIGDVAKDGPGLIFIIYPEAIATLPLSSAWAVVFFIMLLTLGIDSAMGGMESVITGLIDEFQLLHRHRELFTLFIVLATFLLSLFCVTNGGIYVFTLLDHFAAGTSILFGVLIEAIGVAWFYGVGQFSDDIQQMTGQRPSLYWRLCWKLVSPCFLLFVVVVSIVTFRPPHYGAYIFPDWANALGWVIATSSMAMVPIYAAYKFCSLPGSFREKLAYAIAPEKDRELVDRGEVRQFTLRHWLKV
# Chain of Nuclear receptor subfamily 1 group I member 2 (Homo sapiens) (O75469 whole entry, looked up): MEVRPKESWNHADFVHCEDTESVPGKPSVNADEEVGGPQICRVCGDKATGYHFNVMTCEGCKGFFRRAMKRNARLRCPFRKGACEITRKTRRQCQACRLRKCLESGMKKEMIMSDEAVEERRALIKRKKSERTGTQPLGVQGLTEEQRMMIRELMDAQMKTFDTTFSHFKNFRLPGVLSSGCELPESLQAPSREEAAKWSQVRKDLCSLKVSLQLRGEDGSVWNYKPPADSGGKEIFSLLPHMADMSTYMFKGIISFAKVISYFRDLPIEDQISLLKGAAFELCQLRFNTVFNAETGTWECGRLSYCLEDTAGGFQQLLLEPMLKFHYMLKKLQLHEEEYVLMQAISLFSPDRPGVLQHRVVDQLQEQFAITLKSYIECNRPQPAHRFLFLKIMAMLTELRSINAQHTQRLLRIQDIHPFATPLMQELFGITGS
# Chain of guinea pig Sigma Receptor, Non-selective Binding, SIGMAR1 (gene 100135589) (Q60492 whole entry, looked up): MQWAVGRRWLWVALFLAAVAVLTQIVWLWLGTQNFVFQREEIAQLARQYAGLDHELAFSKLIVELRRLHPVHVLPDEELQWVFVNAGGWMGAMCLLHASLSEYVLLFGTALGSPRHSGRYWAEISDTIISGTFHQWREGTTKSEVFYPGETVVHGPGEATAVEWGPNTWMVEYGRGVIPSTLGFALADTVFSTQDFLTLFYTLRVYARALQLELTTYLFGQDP
# Chain of mouse Estrogen Receptor alpha (Era), Esr1 (gene 13982) (P19785 whole entry, looked up): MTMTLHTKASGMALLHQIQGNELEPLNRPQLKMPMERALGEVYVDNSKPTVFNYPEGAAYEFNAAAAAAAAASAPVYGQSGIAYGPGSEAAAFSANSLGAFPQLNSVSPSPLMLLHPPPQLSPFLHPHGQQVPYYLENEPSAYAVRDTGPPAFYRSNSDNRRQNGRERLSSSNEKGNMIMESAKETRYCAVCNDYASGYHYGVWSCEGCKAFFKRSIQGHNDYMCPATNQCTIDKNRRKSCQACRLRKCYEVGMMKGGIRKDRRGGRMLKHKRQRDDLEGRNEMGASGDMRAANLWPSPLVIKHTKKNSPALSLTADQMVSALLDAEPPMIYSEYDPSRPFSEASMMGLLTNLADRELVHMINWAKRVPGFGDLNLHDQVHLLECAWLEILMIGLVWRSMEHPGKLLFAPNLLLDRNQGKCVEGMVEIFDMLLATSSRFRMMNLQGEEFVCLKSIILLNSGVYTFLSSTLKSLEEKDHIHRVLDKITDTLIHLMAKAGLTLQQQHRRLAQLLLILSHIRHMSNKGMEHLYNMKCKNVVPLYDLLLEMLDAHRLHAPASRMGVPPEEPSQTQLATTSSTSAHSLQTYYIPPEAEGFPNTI
structure (smiles),measurement,setting,value
Nc1c(Cl)c(Cl)nc(C(=O)O)c1Cl,outcome,[1],inactive
same,outcome,[2],inactive
CC(C)(C)C(=O)C(Oc1ccc(Cl)cc1)n1cncn1 (stereo not given),outcome,[3],inactive
same,outcome,[4],inactive
same,AC50,[5],2.31 µM (active)
same,outcome,[6],inactive
same,AC50,[7],0.238 µM (active)
same,outcome,[2],inactive
Cc1cnc(C2=NC(C)(C(C)C)C(=O)N2)c(C(=O)O)c1 (stereo not given),outcome,[3],inactive
same,outcome,[8],inactive
same,outcome,[2],inactive
CC(C)C1(C)N=C(c2ncccc2C(=O)O)NC1=O (stereo not given),outcome,[4],inactive
same,outcome,[5],inactive
Clc1nc(Cl)nc(Nc2ccccc2Cl)n1,AC50,[3],25 µM (active)
same,outcome,[9],inactive
same,outcome,[2],inactive
CCN(CC)c1nc(C)cc(OP(=S)(OC)OC)n1,outcome,[10],inactive
same,outcome,[3],inactive
same,AC50,[4],9.72 µM (active)
same,outcome,[6],inactive
same,AC50,[2],50 µM (active)
CNC(=O)Oc1cccc2ccccc12,outcome,[10],inactive
same,outcome,[3],inactive
same,outcome,[11],inactive
same,AC50,[12],7.36 µM (active)
same,outcome,[13],inactive
N#CN=C1SCCN1Cc1ccc(Cl)nc1,outcome,[14],inactive
COP(=S)(OC)SCn1nnc2ccccc2c1=O,outcome,[15],inactive
same,outcome,[13],inactive
same,outcome,[8],inactive
same,outcome,[2],inactive
CCOP(=O)(OCC)Oc1nc(Cl)c(Cl)cc1Cl,outcome,[10],inactive
same,outcome,[7],inactive
same,outcome,[8],inactive
same,outcome,[2],inactive
N#Cc1c(Cl)cccc1Cl,outcome,[10],inactive
same,outcome,[3],inactive
same,outcome,[4],inactive
same,outcome,[5],inactive
same,outcome,[6],inactive
same,outcome,[2],inactive
CC(C)Oc1cccc(NC(=O)c2ccccc2C(F)(F)F)c1,outcome,[10],inactive
same,outcome,[4],inactive
same,outcome,[2],inactive
CCNC(=O)NC(=O)C(C#N)=NOC,outcome,[4],inactive
same,outcome,[5],inactive
CN=C=S,outcome,[10],inactive
same,outcome,[3],inactive
CC1(C)CON(Cc2ccccc2Cl)C1=O,AC50,[14],15.2 µM (active)
same,AC50,[7],6.47 µM (active)
same,outcome,[2],inactive
CCCCC(C#N)(Cn1cncn1)c1ccc(Cl)cc1 (stereo not given),outcome,[3],inactive
same,outcome,[4],inactive
same,AC50,[16],15.4 µM (active)
same,outcome,[6],inactive
same,AC50,[7],7.18 µM (active)
CC1(C)CCC(=Cc2ccc(Cl)cc2)C1(O)Cn1cncn1 (stereo not given),AC50,[16],1.19 µM (active)
same,AC50,[7],0.545 µM (active)
same,outcome,[13],inactive
same,outcome,[8],inactive
same,outcome,[2],inactive
CCN(CC)C(=O)C(C)Oc1cccc2ccccc12 (stereo not given),AC50,[14],18.8 µM (active)
same,AC50,[7],10.4 µM (active)
same,outcome,[2],inactive
CCCN(CC)CC1COC2(CCC(C(C)(C)C)CC2)O1 (stereo not given),outcome,[4],inactive
same,outcome,[5],inactive
same,AC50,[14],0.0101 µM (active)
same,outcome,[2],inactive
OC(c1ccc(Cl)cc1)(c1ccc(Cl)cc1)C(Cl)(Cl)Cl,outcome,[3],inactive
same,AC50,[4],6.9 µM (active)
same,outcome,[16],inactive
same,AC50,[7],8.54 µM (active)
same,outcome,[13],inactive
same,AC50,[2],12.3 µM (active)
CC1(C)C(C=C(Cl)Cl)C1C(=O)OC(C#N)c1cccc(Oc2ccccc2)c1 (stereo not given),outcome,[10],inactive
same,outcome,[4],inactive
same,AC50,[16],9.19 µM (active)
same,AC50,[7],6.48 µM (active)
same,AC50,[17],12.2 µM (active)
same,outcome,[2],inactive
